Assay outcomes (PubChem)
BaF3 parental – parental Ba/F3 cell viability inhibition, counter-screen for JAK2V617F inhibitor project, murine pro-B, CellTiter-Glo luminescence; CellTiter-Glo ATP luminescence; inhibition, % at 5.6 µM; hit rate 1.1% among 220,000; AID 1486, 2009;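 active = inhibition above a per-campaign cutoff, the mean inhibition of all tested compounds plus 3 SD, cut at about 27% in these data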;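 also: 0% = DMSO wells and 100% = JAK Inhibitor I control wells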
Ba/F3 V617F tox – reduced viability of JAK2V617F-dependent Ba/F3 cells, primary screen, JAK2V617F inhibitor project, cell-based, Ba/F3 EpoR-JAK2V617F, luminescence | inhibition, % at 5.6 µM | hit rate 1.1% among 220,000 | ATP luminescence;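 active = inhibition above the campaign mean plus 3 SD over all tested compounds, cut at about 24% in these data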;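 also: cytokine-independent growth of Ba/F3 cells driven by EpoR plus mutant JAK2; 0% = DMSO-treated cells and 100% = JAK inhibitor I control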
APP 5UTR inh – inhibitors of APP translation via 5'UTR reporter, primary screen, APP 5'UTR luciferase, SH-SY5Y cells; SH-SY5Y APP 5'UTR-luciferase reporter, luminescence; inhibition, % at 2 µM; hit rate 0.82% among 190,000;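 active = inhibition above a set limit, derived from the sample mean plus 3 SD, cut at about 45% in these data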
KLF5 inh – KLF5 expression inhibitors, primary screen, DLD-1 cells, luminescence; hit rate 0.23% among 290,000; inhibition, % at 5 µM; DLD-1 KLF5 promoter-luciferase reporter; AID 1700, 2009;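 active = inhibition above a per-plate limit of that plate's mean compound inhibition plus 3 SD, cut at about 60% in these data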;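 also: 0% = DMSO wells and 100% = LY294002 at 200 µM; higher means less KLF5 promoter-driven luciferase light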
aSyn 5UTR inh – MLPCN primary screen, SNCA 5' untranslated region; inhibition, % (tested at 7.5 µM); AID 1813, 2009; hit rate 0.82% among 300,000; alpha-synuclein 5'UTR reporter, inhibitor activity; in the data active = inhibition above about 60%;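 also: H4 neuroglioblastoma cells stably carrying SNCA 5'UTR luciferase fusion; 0% = DMSO wells and 100% = positive control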
IEC-6 cytotox – cytotoxicity in IEC-6 intestinal epithelial cells, primary screen, cytotoxicity control for KLF5 inhibitor project, cell-based, luminescence | IEC-6 cytotoxicity, luminescence viability | inhibition, % at 5 µM | hit rate 0.78% among 290,000 | AID 1825, 2009;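 also: 0% = plate median of test compound wells and 100% = cytotoxic reference compound wells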
IEC-6 tox confirm – cytotoxic compounds in IEC-6 epithelial cells, confirmation, cytotoxicity control, cell-based, luminescence | AID 1907, 2009 | hit rate 63% among 1,900 | shares compounds with IEC-6 cytotox | inhibition, % at 5 µM | IEC-6 rat intestinal epithelial viability;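 also: 0% = vehicle and 100% = reference cytotoxic drug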
An asterisk follows results filed as active. In the library only some 2.2% were active in any assay of this set; here they are far more common. Rule as the data show it, unless noted: active = inhibition above about 22%; inactive = the rest.

Screening CC(=O)Nc1ccc(NC(=O)c2nc(S(=O)(=O)Cc3ccccc3)ncc2Cl)cc1 returned KLF5 inh 19, aSyn 5UTR inh 2, IEC-6 cytotox 26* and IEC-6 tox confirm 1.
`COc1cc2[nH]c(C(=O)Nc3ccc(F)cc3)cc2c(OC)c1OC` gave KLF5 inh 40, aSyn 5UTR inh -229, IEC-6 cytotox 57* and IEC-6 tox confirm 27*.
Screening C=Cn1ccnc1CC(O)c1ccc(OC)cc1 (centres undefined) returned aSyn 5UTR inh 1.
For CCOC(=O)C1=C(c2ccccc2)N=C2SCC(=O)N2C1c1ccc(OC)c(OC)c1 (centres undefined) the results were BaF3 parental 0, Ba/F3 V617F tox -4, APP 5UTR inh -6, KLF5 inh -47, aSyn 5UTR inh -2 and IEC-6 cytotox 3.
`Cn1c(=O)c(C(=O)NCc2ccc(Cl)cc2)c(O)c2ccccc21` gave KLF5 inh -34, aSyn 5UTR inh 5 and IEC-6 cytotox -4.
`COc1ccc(-c2csc3ncnc(N4CCN(c5ccc(OC)cc5)CC4)c23)cc1` gave KLF5 inh -7, aSyn 5UTR inh -3 and IEC-6 cytotox 2.
Screening N#CC1=C2SCC(O)(c3ccccc3)N2C(=O)CC1c1ccccc1 (centres undefined) returned BaF3 parental 79*, Ba/F3 V617F tox 82*, APP 5UTR inh 92*, KLF5 inh 56, aSyn 5UTR inh -16, IEC-6 cytotox 77* and IEC-6 tox confirm 60*.
CCOC(=O)N1CCN(C(=O)c2ccccc2-c2ccccc2)CC1 was read as BaF3 parental 47*, Ba/F3 V617F tox 53*, APP 5UTR inh 39, KLF5 inh 38, aSyn 5UTR inh -34, IEC-6 cytotox 40* and IEC-6 tox confirm 35*.
For Cn1ccsc1=NC(=O)c1ccc([N+](=O)[O-])o1 the results were KLF5 inh -17, aSyn 5UTR inh -161, IEC-6 cytotox 67* and IEC-6 tox confirm 18.
Screening Cc1cc2nc(C3CCN(Cc4nnnn4Cc4ccccc4)CC3)[nH]c2cc1C returned BaF3 parental 68*, Ba/F3 V617F tox 72*, APP 5UTR inh 40, KLF5 inh 23, aSyn 5UTR inh 74*, IEC-6 cytotox 72* and IEC-6 tox confirm 52*.
Cn1cnnc1SCC(=O)NCc1ccccc1 was read as BaF3 parental 1, Ba/F3 V617F tox 1, APP 5UTR inh 14, KLF5 inh -4, aSyn 5UTR inh -23 and IEC-6 cytotox -5.
Screening NNC(=O)c1ccc(CSc2cccc3cccnc23)cc1 returned BaF3 parental 2, Ba/F3 V617F tox 1, APP 5UTR inh -22, KLF5 inh -10, aSyn 5UTR inh -51 and IEC-6 cytotox 0.
Screening CCC(=O)NC(c1ccc(OC)cc1)c1c(O)ccc2ccccc12 (centres undefined) returned BaF3 parental 2, Ba/F3 V617F tox 2, APP 5UTR inh 16, KLF5 inh 14, aSyn 5UTR inh 49, IEC-6 cytotox 23* and IEC-6 tox confirm 9.
O=C(NCc1ccc2c(c1)OCO2)c1nc(S(=O)(=O)Cc2ccccc2F)ncc1Cl was read as KLF5 inh 11, aSyn 5UTR inh 42, IEC-6 cytotox 35* and IEC-6 tox confirm 12.
`Cc1ccn2cc(-c3ccc(O)c(O)c3)nc2c1` gave KLF5 inh -58, aSyn 5UTR inh 41, IEC-6 cytotox 23* and IEC-6 tox confirm 13.
`CCN1CCN(C(=O)/C(=C/c2cccs2)NC(=O)c2ccc(C)c(C)c2)CC1` gave KLF5 inh -10, aSyn 5UTR inh 13 and IEC-6 cytotox 2.
`COCCOC(=O)c1c(C)oc2ccc(OS(C)(=O)=O)cc12` gave BaF3 parental 5, Ba/F3 V617F tox -2, APP 5UTR inh 7, KLF5 inh 2, aSyn 5UTR inh -4 and IEC-6 cytotox 2.
For O=C(OCn1ncc(Br)c(Br)c1=O)c1ccccc1Cl the results were BaF3 parental 37*, Ba/F3 V617F tox 40*, KLF5 inh 9, aSyn 5UTR inh -40, IEC-6 cytotox 23* and IEC-6 tox confirm 54*.
For Cc1ccc2[nH]c3c(c2c1)CCCC3NC(=O)CCl (centres undefined) the results were KLF5 inh 43, aSyn 5UTR inh 15, IEC-6 cytotox 56* and IEC-6 tox confirm 60*.
For CN(C)C(=O)N1CCC(C(=O)N2CCCC(C(=O)c3cccc4ccccc34)C2)CC1 (centres undefined) the results were BaF3 parental 4, Ba/F3 V617F tox 4, APP 5UTR inh 11, KLF5 inh -18, aSyn 5UTR inh 11 and IEC-6 cytotox 5.
Screening Cc1cc(CN2CCC(n3nccc3NC(=O)c3ccccc3Cl)CC2)cc(C)c1O returned KLF5 inh -7, aSyn 5UTR inh 4 and IEC-6 cytotox -1.
Cc1ccc(NC(=O)c2cc(N3C(=O)CCC3=O)ccc2N2CCOCC2)cc1 was read as BaF3 parental -4, Ba/F3 V617F tox -3, APP 5UTR inh -18, KLF5 inh -14, aSyn 5UTR inh -26 and IEC-6 cytotox 6.
Screening c1ccc(CNc2ncnc3c2cnn3Cc2ccccc2)cc1 returned BaF3 parental 33*, Ba/F3 V617F tox 27*, APP 5UTR inh 2, KLF5 inh 1, aSyn 5UTR inh 15, IEC-6 cytotox 27* and IEC-6 tox confirm 35*.
For C#CCN(CC=C)C(=O)c1ccc2nc(C3CCCCC3)oc2c1 the results were KLF5 inh -30, aSyn 5UTR inh -32 and IEC-6 cytotox 2.
Screening CC(C)c1nc(SCC(=O)Nc2ccc(C(=O)O)cc2)c2c3c(sc2n1)CCCC3 returned KLF5 inh -37, aSyn 5UTR inh -3 and IEC-6 cytotox -4.
Screening CC(C)(C)NC(=O)NC(=O)C[n+]1ccc(Cc2ccc([N+](=O)[O-])cc2)cc1 returned KLF5 inh -21, aSyn 5UTR inh 6 and IEC-6 cytotox -4.
For N#CCCN(C(=O)COC(=O)Cc1c[nH]c2ccccc12)c1ccccc1 the results were aSyn 5UTR inh 6.
`COc1ccc(OC)c(Nc2nc(C)nc3c2oc2ccccc23)c1` gave KLF5 inh -1, aSyn 5UTR inh 26, IEC-6 cytotox 26* and IEC-6 tox confirm 23*.
`COc1ccc(NC(=O)[C@H](C)NC(=O)C2CCN(S(=O)(=O)c3ccc(OC)cc3)CC2)cc1` gave KLF5 inh 3, aSyn 5UTR inh 31 and IEC-6 cytotox 2.
CC1=C(C)CC(C(=O)Nc2ccc3c(c2)OCO3)C(C(=O)O)C1 (centres undefined) was read as BaF3 parental 10, Ba/F3 V617F tox 0, APP 5UTR inh -8, KLF5 inh 1, aSyn 5UTR inh -32 and IEC-6 cytotox -6.
